Among the data in PubChem BioAssay AID431 (Sanford-Burnham Center for Chemical Genomics, 2006) are cytotoxicity values, retold here.

Out of some 63,000 compounds screened, about 1,100 (1.7%) were called active.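 How the source made its calls: active means compounds whose percent cytotoxicity in the single-dose primary screen, scaled between solvent and toxic-drug controls, exceeds 50; inactive means the rest.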 For the sample, actives were picked, then their nearest neighbours and some compounds at random. Results with a measured potency or affinity are listed apart.

This experiment can be described thus: cytotoxicity in KRAS-transformed pancreatic duct cells, primary screen, cell-based, fluorescence, HTS (AID 431).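 Further: 0% = DMSO solvent wells and 100% = doxorubicin-treated wells.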 Particulars: HPDE-C7K KRASV12 cells, Alamar Blue viability, 48 h; at 10 µM; hits give high values. For orientation: Alamar Blue is a resazurin reagent that responds to reducing activity.
For `CNc1oc(Cc2cccc3ccccc23)nc1C#N`, the cytotoxicity is 14.7% (inactive).
`CCOc1cccc(-n2nnnc2-c2ccc(OC)cc2)c1`: the cytotoxicity was 52.1% (active).
As for `Cc1cccn2c(=O)c(C=Nc3ccccc3)c(NCc3ccco3)nc12`, the cytotoxicity is -13.4% (inactive).
For `O=S(=O)(Nc1cccc2cccnc12)c1ccc(S(=O)(=O)N2CCCC2)cc1`, the cytotoxicity is 70.3% (active).
Regarding `CCOC(=O)c1c(CN2CCN(C)CC2)n(C)c2cc(Br)c(OC)cc12`, the cytotoxicity is -8.5% (inactive).
`O=C(CCN1CCCC1Cc1ccccc1)c1ccc2c(c1)OCCO2` (stereo not given): the cytotoxicity was -15.3% (inactive).
Under `CCc1ccc(NC(=O)c2noc3c2CCCCC3)cc1` stands 3.4% (inactive).
Turning to `Cc1n[nH]c(=O)nc1NCc1ccccc1`, the cytotoxicity is -17% (inactive).
As to `CCOC(=O)c1[nH]c2c(c1C)C(=O)CC(c1ccc(OC)c(OC)c1)C2` (stereo not given), the cytotoxicity was -13.1% (inactive).
Consider `COc1ccccc1N1CCN(Cc2ccc(OC)c(OC)c2OC)CC1`, for which the cytotoxicity was -15.5% (inactive).
In the case of `COc1ccc(-c2c3c(=O)n(C)c(=O)n(C)c3cn2Cc2ccccn2)cc1` it was 7% (inactive); in that of `O=C1NCC2=C1C(c1ccc(Br)cc1)Nc1ccccc1N2` (stereo not given), -0.1% (inactive).
In the case of `CCCCOc1ccc(C(=O)N2CCC(C)CC2)cc1` it was -4.4% (inactive).
In the case of `COc1ccc(Cn2c(-c3ccco3)nc3oc4ccccc4c(=O)c3c2=O)cc1` it was 8.5% (inactive).
With `O=C(Nc1ccc(O)cc1)c1ccc(C(=O)c2ccccc2)o1`, the cytotoxicity was -1.3% (inactive).
Consider `COc1ccccc1OCc1nc2c3c(-c4ccccc4)c(-c4ccccc4)oc3ncn2n1`, for which the cytotoxicity is 9.1% (inactive).
Take `CN1C(=O)CC(N2CCN(CC(=O)N3CCCC3)CC2)C1=O` (stereo not given): the cytotoxicity was -1.8% (inactive).
With `O=C(Nc1ccccc1C(=O)N1CCCCCC1)c1cccc(S(=O)(=O)N2CCOCC2)c1`, the cytotoxicity is 6.4% (inactive).
For the molecule `COc1ccc(C(=O)c2ccc(OC)c(OC)c2)cc1OC`, the cytotoxicity was -8.4% (inactive).
Under `CCOC(=O)c1ccc(-n2[nH]c(-c3ccccc3)cc2=O)cc1` stands 58.5% (active); under `COc1cccc(C(=O)Nc2nnc(-c3ccc(Cl)cc3)o2)c1`, 85% (active).
As to `Cn1c(=O)c2c(nc(NCCCN3CCOCC3)n2Cc2ccc(Cl)c(Cl)c2)n(C)c1=O`, the cytotoxicity is -1.2% (inactive).
Under `COC(=O)c1ccc(-c2ccco2)n1Cc1nc(-c2ccc(OC)c(OC)c2)oc1C` stands 74.4% (active); under `Cc1cccc(Nc2nc(-c3ccccn3)cs2)n1`, 10.2% (inactive); under `CCSc1nnc(NC(=O)c2cc(C)oc2C)s1`, 10.1% (inactive).
As to `COc1ccc(C2c3c(-c4ccccc4O)n[nH]c3C(=O)N2CCc2ccc(OC)c(OC)c2)cc1` (stereo not given), the cytotoxicity is 51.4% (active).
Regarding `CN(C1CCCCC1)S(=O)(=O)c1ccc(-n2cnnn2)cc1`, the cytotoxicity is -13.1% (inactive).
Take `COc1cccc(C(O)c2cnc(C(C)C)n2C)c1OC` (stereo not given): the cytotoxicity was 10.6% (inactive).
Under `O=C(CSc1nnnn1-c1ccc2c(c1)CCC2)NCc1cccs1` stands 13.2% (inactive).
On to `O=C(COc1cc(Cl)ccc1Cl)Nc1nnc(CC(=O)N2CCOCC2)s1`, for which the cytotoxicity was -20% (inactive).
Under `COCCNC(=O)C(c1ccc(C)o1)N(C(=O)c1snc(C(N)=O)c1N)c1cccc(C)c1` (stereo not given) stands -12.1% (inactive); under `COc1ccccc1NC(=O)N1CCN(c2ccccc2F)CC1`, 8% (inactive).
Regarding `Cc1ccc(C(=O)NCCCC(=O)O)o1`, the cytotoxicity is -5% (inactive).
Take `Cc1cc(N2CCN(C(=O)c3ccco3)CC2)n2nc(C)c(-c3ccccc3)c2n1`: the cytotoxicity was 13.2% (inactive).
As for `C=CCn1c(COc2ccccc2)nnc1SCC(=O)Nc1ccc(S(N)(=O)=O)cc1`, the cytotoxicity is -13.8% (inactive).
In the case of `CCN1C(=O)CC(C(=O)Nc2ccc(F)cc2)SC1=Nc1cccc(OC)c1` (stereo not given) it was -9.1% (inactive); in that of `COc1ccc(OC)c(Nc2nc(N)nc(-c3cc4ccccc4o3)n2)c1`, 1.5% (inactive).
Regarding `O=C(Nc1nnc(-c2ccccc2Cl)o1)c1ccc(S(=O)(=O)N2CCCCCC2)cc1`, the cytotoxicity was 43.8% (inactive).
In the case of `Cc1cccc2cc(C(c3nnnn3CC3CCCO3)N3CCc4ccccc4C3)c(=O)[nH]c12` (stereo not given), the cytotoxicity is -7.5% (inactive).
With `Cc1sc(NC(=O)CSc2nnnn2C2CCCC2)c(C#N)c1C`, the cytotoxicity was -6.4% (inactive).
Consider `CSCC[C@@H](Nc1nc(-c2ccccc2)nc2c1oc1ccccc12)C(=O)O`, for which the cytotoxicity is 20% (inactive).
In the case of `O=C(Nc1nc(-c2nc3ccccc3s2)cs1)c1ccco1` it was 1.4% (inactive).
On to `CCOC(=O)Cc1cc(=O)[nH]c(Nc2nc3ccccc3o2)n1`, for which the cytotoxicity was -12.3% (inactive).
With `CCn1c(SCC(=O)NCc2ccco2)nc2c1c(=O)n(C)c(=O)n2C`, the cytotoxicity was -20.9% (inactive).
With `CCOC(=O)CCCCNCc1ccccc1`, the cytotoxicity was -6.1% (inactive).
As to `CCCNc1cc(=O)n(C)c(=O)n1C`, the cytotoxicity is 9.9% (inactive).
Regarding `COc1cc(NC(=O)C2C3C=CC(C3)C2C(=O)O)c(OC)cc1Cl` (stereo not given), the cytotoxicity was 2.1% (inactive).
For `FC(F)(F)c1cc(-c2ccccc2)nc(N2CCCCC2)n1`, the cytotoxicity is -12.8% (inactive).
For `CC(CN1CCOCC1)OC(=O)c1ccc2c(c1)OCCO2` (stereo not given), the cytotoxicity was 9.2% (inactive).
Turning to `O=C(CSc1nnc(-c2cc3ccccc3cc2O)n1Cc1ccco1)c1ccc(F)cc1`, the cytotoxicity is 13.1% (inactive).
With `Cc1ccccc1CS(=O)(=O)Cc1ccc(C(=O)NCCCN2CCCC2=O)o1`, the cytotoxicity was -10.2% (inactive).
Turning to `Cc1cccc(C)c1NC(=O)CSc1nnc(Cn2nnc(-c3ccccc3)n2)n1-c1ccccc1`, the cytotoxicity was -8.4% (inactive).
`Clc1ccc2oc(-c3ccccc3)nc2c1`: the cytotoxicity is 3.5% (inactive).
Turning to `NC(=O)c1c(NC(=O)Cc2cccs2)sc2c1CCC2`, the cytotoxicity is -2.4% (inactive).
Consider `COC(=O)c1ccccc1NC(=O)CSc1nc(-c2ccco2)cc(C(F)(F)F)n1`, for which the cytotoxicity was 51.7% (active).
In the case of `COc1ccccc1-c1nnc2n1N=C(C)CS2` it was -13.6% (inactive); in that of `Cc1[nH]c(-c2ccco2)nc1C(=O)O`, 1.6% (inactive).
As to `COc1ccccc1NC(=O)C1=C(C)NC(SCC(=O)c2ccc(C)cc2)=C(C#N)C1c1ccco1` (stereo not given), the cytotoxicity was 38.3% (inactive).
In the case of `CCOC(=O)Cc1csc(NC(=O)c2c(-c3c(F)cccc3Cl)noc2C)n1` it was -8.5% (inactive); in that of `Cc1nonc1NC(=O)Nc1cccnc1`, 5.4% (inactive).
In the case of `CCOC(=O)c1ccccc1NC(=O)c1ccccc1SC` it was 21.6% (inactive).
Regarding `COc1cc(Cl)c(C)cc1NC(=O)CSc1nnc(-c2ccccn2)n1Cc1ccco1`, the cytotoxicity is -4.6% (inactive).
With `COc1ccc(OC)c(NC(=O)c2cc(-c3ccc(C)cc3O)n[nH]2)c1`, the cytotoxicity was -0.5% (inactive).
As for `Cc1ccc(C2(C(F)(F)F)NC(=O)N3CCN=C3S2)cc1` (stereo not given), the cytotoxicity is 76.6% (active).
In the case of `Cn1nc(CC(=O)Nc2cccc3ncccc23)c2ccccc2c1=O` it was -4.3% (inactive); in that of `CCOc1ccc(-c2nnc3n2N=C(c2ccc(OC)cc2)CS3)cc1`, -5% (inactive); in that of `c1coc(-c2nc(-c3ccco3)c(-c3ccco3)nc2-c2ccco2)c1`, -1.8% (inactive).
In the case of `Clc1ccc(-n2ncc3c(NCc4ccco4)ncnc32)cc1`, the cytotoxicity was 8.8% (inactive).
For `Cc1n[nH]c(C)c1S(=O)(=O)N1CCN(c2ccccn2)CC1`, the cytotoxicity is 7.4% (inactive).
In the case of `CCN(CC)c1ccc2cc(C(=O)Nc3ccccn3)c(=O)oc2c1`, the cytotoxicity is 18.9% (inactive).
With `COCCNC(=O)c1cc2cc(Br)cc(OC)c2oc1=O`, the cytotoxicity was 0.9% (inactive).
In the case of `COc1cc(C2C(C(=O)OC(C)C)=C(C)Nc3[nH]c(=O)[nH]c(=O)c32)ccc1O` (stereo not given), the cytotoxicity was -5.8% (inactive).
In the case of `COc1ccc(NCc2ccc(OC)c(OC)c2)cc1`, the cytotoxicity was -7.9% (inactive).
Regarding `COc1ccc(-c2[nH]c(-c3ccc(F)cc3)nc2SCC(=O)NCc2ccco2)cc1OC`, the cytotoxicity is 6.3% (inactive).
With `CCOC(=O)c1c(CN2CCN(CCO)CC2)n(C)c2cc(Br)c(OC)cc12`, the cytotoxicity is 98.7% (active).
In the case of `CC(=O)Nc1ccc(S(=O)(=O)c2ccc(N)cc2)cc1` it was -14.7% (inactive); in that of `CC(C)OC(=O)CSc1nc(N)c(C#N)c(-c2cccs2)c1C#N`, 5% (inactive).
For `CCN1CCc2c(C#N)c(N3CCCCC3)nc(NCc3ccccc3)c2C1`, the cytotoxicity is 51.6% (active).
Under `Cc1oc(-c2ccc(Cl)cc2)nc1CN1CCC(C(=O)N2CCN(c3ccccn3)CC2)CC1` stands 8% (inactive); under `N#Cc1c(NC(=O)CSc2nnnn2C2CCCC2)sc2c1CCCC2`, 50.4% (active).
With `CC(C)Cc1cc(C(=O)O)n[nH]1`, the cytotoxicity is 9.9% (inactive).
On to `C=CCn1c(SCC2=C(C(=O)OCC)C(C)NC(=O)N2)nnc1C1CCCCC1` (stereo not given), for which the cytotoxicity was -17.2% (inactive).
Take `COc1cc(-c2nnc(COc3ccc4ccccc4c3)o2)cc(OC)c1OC`: the cytotoxicity is 36.9% (inactive).
In the case of `CCOc1ccccc1N1CCN(c2nc3ccccc3nc2C(C#N)C(=O)OC(C)C)CC1` (stereo not given) it was -18.6% (inactive); in that of `CC[C@]1(O)C[C@@H]2CN(CCc3c([nH]c4ccccc34)[C@@](C(=O)OC)(c3cc4c(cc3OC)N(C)[C@H]3[C@@](O)(C(=O)OC)[C@H](OC(C)=O)[C@]5(CC)C=CCN6CC[C@]43[C@@H]65)C2)C1`, 74.9% (active); in that of `CCOC(=O)c1c(N)sc(=S)c2c1CCC2`, 10.6% (inactive).
With `Cc1ccc(NC(=O)CSc2nnc(-c3ccco3)c(-c3ccco3)n2)cc1`, the cytotoxicity was 90.7% (active).
For the molecule `O=C(CNC(=O)c1ccco1)OCc1ccc(Cl)cc1`, the cytotoxicity is -3% (inactive).
In the case of `CC(=O)OC1CC2(C)C(=O)CCC2C2CCc3cc(O)ccc3C12` (stereo not given) it was -12.1% (inactive).
Under `COC(=O)c1ccc(N=c2sc(C(=O)OC)cc(=O)n2C)cc1` stands -16.7% (inactive); under `CC(=O)Nc1ccc(S(=O)(=O)c2ccc(N)cc2)cc1N`, -5.2% (inactive); under `CCOC(=O)c1c(C)oc2c1c(C=NC1CCS(=O)(=O)C1)c(O)c1ccccc12` (stereo not given), 23.8% (inactive).
Take `OCCN1CCN(C(=S)c2ccc(Cl)cc2)CC1`: the cytotoxicity is -18.6% (inactive).
Under `O=C(Cc1ccc(Cl)c(Cl)c1)OCC(=O)c1ccc[nH]1` stands -10.8% (inactive); under `CC(C)C[C@H](N)c1nnc(S(=O)(=O)Cc2cccc(F)c2)o1`, -7.4% (inactive).
As for `COc1ccc(C(=O)c2sc(NC(C)C)nc2N)cc1OC`, the cytotoxicity was -12.6% (inactive).
As for `COCCCn1cnc2c(c1=O)c1nc3ccccc3nc1n2-c1ccc(C)cc1`, the cytotoxicity was -9.5% (inactive).
For the molecule `CCOC(=O)Cc1nnc2c(Nc3ccc(Cl)cc3)nc3nonc3n12`, the cytotoxicity is 70.2% (active).
Consider `N#Cc1nc(Cc2cccc3ccccc23)oc1NCc1ccco1`, for which the cytotoxicity is 63.1% (active).
With `CCOC(=O)c1c(C)oc2c1c(C=NCc1ccccn1)c(O)c1ccccc12`, the cytotoxicity is 99.2% (active).
